{"source": "PubChem BioAssay AID2546", "about": "(National Center for Advancing Translational Sciences (NCATS), 2010)", "note": "The whole screen tested about 310,000 compounds, of which about 11,000 (3.5%) were called active. Not shown: some 8% with an inconclusive outcome. Calls follow the shape of the dose curve; as a rule, active = well fitted inhibition curve with a large enough effect; inconclusive = small, poorly fitted or top-dose-only effect, or effect the other way; inactive = flat fitted curve, though single readings scatter. Many of the other results were omitted from the sample, so actives are more common in it than they were. % is scaled to controls: 0 for no effect and ±100 for the full control effect; potency is read from the fitted curve at half-maximal effect.", "data": [{"experiment": "VP16 counterscreen qHTS for inhibitors of ROR gamma transcriptional activity;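 also: Gal4-VP16 expression switched on by copper sulfate through the metallothionein promoter; nearly all actives have a fitted effect of over 50% in size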", "details": "Drosophila S2 Gal4-VP16 UAS-luciferase, luminescence, 20 h; series mostly up to 53.6 µM; activity, negative = inhibition: at the top concentration", "values": [{"smiles": "Cc1cc2occ(CC(=O)NNC(=O)c3ccccc3F)c2cc1C", "activity, negative = inhibition": "-0.256% (inactive)"}, {"smiles": "COc1cccc(NC(=O)CN(C)C(=O)c2ccccc2CCc2ccccc2)c1", "activity, negative = inhibition": "-5.03% (inactive)"}, {"smiles": "Cn1nccc1C(=O)NC1CCCc2c1cnn2-c1ccccc1F", "note": "(configuration not stated)", "Potency": "1.41 µM (active)"}, {"smiles": "Cn1cnc2c1c(=O)n(Cc1ccccc1C#N)c(=O)n2C", "activity, negative = inhibition": "-8.7% (inactive)"}, {"smiles": "CSc1ncc(C(=O)NCCCc2ccccc2)c(C)n1", "activity, negative = inhibition": "21.5% (inactive)"}, {"smiles": "O=C(CCC1CCCN(C(=O)c2ccc(F)c(F)c2)C1)N1CCN(c2ccccn2)CC1", "note": "(configuration not stated)", "activity, negative = inhibition": "0.946% (inactive)"}, {"smiles": "Cn1c(=O)[nH]c(=O)c2c1nc(N1CCN(C(c3ccccc3)c3ccccc3)CC1)n2CCO", "activity, negative = inhibition": "-3.53% (inactive)"}, {"smiles": "CN(C)/C=C1\\C=C(c2ccccc2)OC1=O", "Potency": "35.5 µM (active)"}, {"smiles": "Cc1nc2cc(C(F)(F)F)ccc2n1CCNc1nc(-c2cc(Cl)c(N)c(Cl)c2)cs1", "activity, negative = inhibition": "-0.934% (inactive)"}, {"smiles": "O=C(NNC(=S)Nc1ccc(F)cc1)[C@H]1C[C@@H]1c1ccccc1", "activity, negative = inhibition": "-19.7% (inactive)"}, {"smiles": "CCc1c(C)c2ccc(OC3CCCCC3=O)cc2oc1=O", "note": "(configuration not stated)", "activity, negative = inhibition": "6.03% (inactive)"}, {"smiles": "COC(=O)[C@]1(S(=O)(=O)c2ccccc2)C[C@@H]2ON=C(c3ccc(OC)cc3)[C@@H]2C1", "activity, negative = inhibition": "5.28% (inactive)"}, {"smiles": "COc1cccc(NC(=O)C(=O)c2cn(CC(=O)N3CCOCC3)c3ccccc23)c1", "activity, negative = inhibition": "-11.5% (inactive)"}, {"smiles": "CC1=C(C(=O)OCC2CCCCC2)C(c2ccc(F)cc2)NC(=O)N1", "note": "(configuration not stated)", "activity, negative = inhibition": "2.73% (inactive)"}, {"smiles": "N=c1oc2ccccc2cc1C(=O)NCc1ccccc1", "activity, negative = inhibition": "26.3% (inactive)"}, {"smiles": "Cc1cccc(C(=O)NCCCN(C)CCCNC(=O)c2cccc(C)c2)c1", "activity, negative = inhibition": "-3.12% (inactive)"}, {"smiles": "CC(C)c1ccc(S(=O)(=O)N2CCN(C(=O)c3ccc(N4CCCC4)c([N+](=O)[O-])c3)CC2)cc1", "activity, negative = inhibition": "4.28% (inactive)"}, {"smiles": "Nc1ncc(CN2CCCC(C(=O)Nc3ccc(-c4ccco4)cc3)C2)cn1", "note": "(configuration not stated)", "activity, negative = inhibition": "2.6% (inactive)"}, {"smiles": "CN(C)S(=O)(=O)c1cccc(NC(=O)Cc2ccsc2)c1", "activity, negative = inhibition": "-16.8% (inactive)"}, {"smiles": "Cc1ccc(S(=O)(=O)NC(=O)c2cccc(C)c2)cc1", "activity, negative = inhibition": "-7.96% (inactive)"}, {"smiles": "CN(C)CCCNC(=S)NCc1ccc(Cl)cc1", "activity, negative = inhibition": "7.1% (inactive)"}, {"smiles": "CCN(CC)CCCNC(=O)c1cc2c(=O)[nH]c3ccc(C)cc3c2s1", "activity, negative = inhibition": "-1.31% (inactive)"}, {"smiles": "COc1ccc(C)cc1Nc1nc(-c2c(C)[nH]c3ccccc23)cs1", "activity, negative = inhibition": "-9.12% (inactive)"}, {"smiles": "COc1ccc(/C=N/NC(=O)c2ccccc2)cc1OS(=O)(=O)c1ccccc1", "activity, negative = inhibition": "-25.7% (inactive)"}, {"smiles": "CC(C)[C@H](NC(=O)N1CCn2c1nc1ccccc12)C(=O)NCc1ccc2c(c1)OCO2", "activity, negative = inhibition": "2.6% (inactive)"}, {"smiles": "O=c1c(-c2cccc(Cl)c2)c[nH]n1-c1ccccc1", "activity, negative = inhibition": "5.03% (inactive)"}, {"smiles": "O=C(CN1CCCC1)Nc1sc2c(c1C(=O)Nc1ccccc1)CCCC2", "Potency": "10 µM (active)"}, {"smiles": "O=C(Nc1ccc(C(=O)NCc2ccccc2Cl)cc1)C1=CSCCO1", "activity, negative = inhibition": "-5.26% (inactive)"}, {"smiles": "CCCN1CCC(=O)N(C(CSc2ccc(OC)cc2)Cc2ccccc2)CC1", "note": "(configuration not stated)", "activity, negative = inhibition": "5.75% (inactive)"}, {"smiles": "CC(=O)Nc1cccc(/C(C)=N/NC(=O)c2c(-c3ccccc3Cl)noc2C)c1", "Potency": "20 µM (active)"}, {"smiles": "Cc1cccc(C(=O)Nc2nnc(Cc3c[nH]c4ccccc34)s2)c1", "activity, negative = inhibition": "0.0774% (inactive)"}, {"smiles": "Cc1ccsc1/C=N/Nc1ccc(Cl)nn1", "activity, negative = inhibition": "1.26% (inactive)"}, {"smiles": "CCCNC(=O)CSc1nc(Cc2ccccc2)nc2ccccc12", "activity, negative = inhibition": "13.9% (inactive)"}, {"smiles": "O=C(Nc1ccc(Cl)c(Cl)c1)c1ccccc1NC(=O)C1CC=CCC1C(=O)O", "note": "(configuration not stated)", "activity, negative = inhibition": "2.06% (inactive)"}, {"smiles": "Cc1nc(NC(=O)c2ccc3c(c2)OCCO3)ccc1Br", "activity, negative = inhibition": "-6.43% (inactive)"}, {"smiles": "Cc1csc(=NC(=O)c2ccccc2)n1CCO", "activity, negative = inhibition": "1.69% (inactive)"}, {"smiles": "Cc1ccc(O)c(CNc2nc3ccccc3[nH]2)c1", "activity, negative = inhibition": "2.12% (inactive)"}, {"smiles": "COc1ccccc1CC(=O)NCCc1c[nH]c2ccccc12", "activity, negative = inhibition": "1.31% (inactive)"}, {"smiles": "CN(C)CCn1c(=S)[nH]c2ccc(Cl)cc2c1=O", "activity, negative = inhibition": "-3.83% (inactive)"}, {"smiles": "S=c1[nH]nc(-c2cccnc2)n1/N=C/C(Cl)=C\\c1ccccc1", "Potency": "7.08 µM (active)"}, {"smiles": "Cc1ccc(C(=O)N2CC(=O)Nc3ccc(F)cc3C2c2ccc(F)cc2)cc1", "note": "(configuration not stated)", "activity, negative = inhibition": "3.68% (inactive)"}, {"smiles": "CCOc1ccccc1NC(=S)N1CCN(c2cccc(C)c2C)CC1", "Potency": "4.47 µM (active)"}, {"smiles": "Cc1cccc(Nc2nc(-c3ccccc3)cs2)n1", "Potency": "17.8 µM (active)"}, {"smiles": "COc1ccc(/C=C2/C(=O)N(c3ccccc3)N=C2C)c(OC)c1", "activity, negative = inhibition": "0.974% (inactive)"}, {"smiles": "Cc1cc(C)n(CC(O)COc2ccc(C(C)(C)C)cc2)n1", "note": "(configuration not stated)", "activity, negative = inhibition": "2.58% (inactive)"}, {"smiles": "CCCOc1ccc(-c2nc(N)n[nH]2)cc1", "activity, negative = inhibition": "-8.77% (inactive)"}, {"smiles": "COC(=O)c1ccccc1NC(=O)CSc1n[nH]c(-c2ccncc2)n1", "activity, negative = inhibition": "2.2% (inactive)"}, {"smiles": "COc1cc(NC(=O)CN2C(=O)NC(C)(c3ccc(OC(F)F)cc3)C2=O)cc(OC)c1OC", "note": "(configuration not stated)", "activity, negative = inhibition": "0.174% (inactive)"}, {"smiles": "C(=N\\Nc1ccc2ccccc2n1)/c1ccc2c(c1)OCO2", "Potency": "14.1 µM (active)"}, {"smiles": "O=C(C1CCCO1)N1CCN(C(=S)Nc2cccc(Cl)c2)CC1", "note": "(configuration not stated)", "activity, negative = inhibition": "4.52% (inactive)"}, {"smiles": "CCOC(=O)N1CCN(C(=O)c2ccc3c(=O)n(CCc4ccc(OC)c(OC)c4)c(=O)[nH]c3c2)CC1", "activity, negative = inhibition": "-1.34% (inactive)"}, {"smiles": "CC(C)c1nc(CNC(=O)CC2C(=O)NCCN2Cc2cccc(F)c2F)cs1", "note": "(configuration not stated)", "activity, negative = inhibition": "-1.75% (inactive)"}]}]}
